The other results are listed elsewhere or left out. The source made the active and inactive calls. Cut-off not given; nearly all actives show AC50 up to about 14 µM.
Assay: AlphaScreen signal interference counter-screen, dose response, artefact control, biochemical, cherry-picked samples, luminescence (AID 720494)
Settings: series mostly up to 12 µM
With `COc1ccc(N2CCN(C3CCCCC3NS(=O)(=O)c3ccccc3)CC2)cc1` (stereo not drawn) the AC50 was “inactive”.
For `CN(C)CCNC(=O)c1cccc(-c2cnc3c(NC=O)cc(-c4cccc(C(F)(F)F)c4)cn23)c1`, the AC50 was “inactive”.
With `Cc1c(C)n(Cc2ccc(Cl)cc2)c2ccc(C(=O)NCCCN3CCOCC3)cc12` the AC50 was “inactive”.
With `COc1ccc2sc(N(CCCN(C)C)C(=O)c3ccc(S(=O)(=O)N(C)C4CCCCC4)cc3)nc2c1` the AC50 was “inactive”.
In the case of `CCN(CC)CCOc1ccc2c(c1)C(=NNC(=O)c1ccccn1)c1cc(OCCN(CC)CC)ccc1-2`, the AC50 was “inactive”.
In the case of `O=C(NCCc1cccc(F)c1)C1CCCN(c2nc3ccccc3s2)C1` (stereo not drawn), the AC50 was “inactive”.
In the case of `Cc1ccc(Nc2cc(C)nc3c(C)ccc([N+](=O)[O-])c23)cc1`, the AC50 was “inactive”.
In the case of `COc1ccc2c(c1)c(=Cc1ccc(N(C)C)cc1)c1cc(-c3ccccc3)[n+](C)n12`, the AC50 was 3.02 µM (active).
In the case of `Cc1cc(N=Nc2ccc3ccccc3c2)ccc1O`, the AC50 was 11.2 µM (active).
With `C[C@H]1CN([C@@H](C)CO)C(=O)c2c(c3ccccc3n2C)-c2ccccc2CO[C@@H]1CN(C)Cc1ccc2c(c1)OCCN2C` the AC50 was “inactive”.
For `Cc1ccc(NC(=S)N(CCCN2CCCC2)Cc2cccn2Cc2ccc(Cl)cc2)cc1`, the AC50 was “inactive”.
In the case of `COc1ccc2[nH]c3c(C)c4cc[n+](C)cc4c(C)c3c2c1`, the AC50 was “inactive”.
For `COc1ccc(-c2ccc3[nH]c4c(c3c2)CCN2C[C@H]3[C@H](C)ON(C)[C@H]3C[C@@H]42)cc1`, the AC50 was “inactive”.

Reference: PubChem BioAssay AID720494 (Broad Institute, 2013)
